GCN5L2 inh – qHTS Assay for Inhibitors of GCN5L2; Histone acetyltransferase KAT2A (Homo sapiens), Q92830; GCN5L2 HAT assay, ThioGlo1 CoA-SH fluorescence; Potency, µM (highest dose often 58.9 µM), hits mostly inhibitors; 390,000 tested, 0.21% active; AID 504327, 2011
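Preincubate 20nM GCN5L2 with compound 15 min, RT → add 50uM ThioGlo1 + 75uM H3(1-25) + 70uM acetyl-CoA → read fluorescence 0 and 20 min. Primary qHTS; fluorescent artifacts likely.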
TDP1 block – qHTS Assay for Inhibitors of Tyrosyl-DNA Phosphodiesterase (TDP1) | Tyrosyl-DNA phosphodiesterase 1 (Homo sapiens), Q9NUW8 | recombinant TDP1, AlphaScreen DNA substrate cleavage | Potency, µM (top dose mostly 130 µM), usual class: inhibitors | 350,000 tested, 0.28% active; note: nearly all actives have a fitted effect of over 40% in size
Target sequence (Q9NUW8 whole entry, looked up): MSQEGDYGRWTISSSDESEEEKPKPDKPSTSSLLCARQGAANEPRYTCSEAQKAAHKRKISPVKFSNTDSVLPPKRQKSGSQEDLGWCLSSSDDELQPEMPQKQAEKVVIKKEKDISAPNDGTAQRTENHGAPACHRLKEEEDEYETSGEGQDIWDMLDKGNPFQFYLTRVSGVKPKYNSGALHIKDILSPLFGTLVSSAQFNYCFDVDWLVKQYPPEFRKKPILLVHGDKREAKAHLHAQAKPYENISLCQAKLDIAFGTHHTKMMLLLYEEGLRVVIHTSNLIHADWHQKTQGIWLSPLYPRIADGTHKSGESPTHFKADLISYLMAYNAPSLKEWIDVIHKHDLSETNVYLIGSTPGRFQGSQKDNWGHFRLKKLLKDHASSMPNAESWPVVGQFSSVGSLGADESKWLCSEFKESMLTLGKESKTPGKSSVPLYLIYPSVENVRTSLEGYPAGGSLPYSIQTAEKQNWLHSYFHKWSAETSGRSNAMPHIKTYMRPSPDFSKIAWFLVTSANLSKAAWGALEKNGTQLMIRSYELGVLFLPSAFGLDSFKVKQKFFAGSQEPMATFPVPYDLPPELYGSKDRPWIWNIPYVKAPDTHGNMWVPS
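Recombinant E. coli-expressed Tdp1 (1 nM) preincubated with compound 15 min at RT, then 5'-biotin/3'-phosphotyrosine-FITC DNA substrate (15 nM) added for 5 min. AlphaScreen beads (10 ug/ml) added, 10 min RT; tyrosine-FITC cleavage read as signal loss.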
RECQ1 inh-1 – qHTS Assay for Inhibitors of RecQ-Like Dna Helicase 1 (RECQ1); Potency, µM (doses to about 57.3 µM), usual class: inhibitors; ATP-dependent DNA helicase Q1 (Homo sapiens), P46063; RECQ1 DNA unwinding, red fluorescence kinetic read; 240,000 tested, 0.54% active; note: nearly all actives have a fitted effect of over 30% in size
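RECQ1T1 50 nM; forked duplex (20 bp + 30-nt ss tails) 200 nM, ATP 2 mM final; pH 8.0, 2 mM MgCl2, 2.5 ug/ml poly(dI-dC); 15 min compound preincubation; discontinuous kinetic read over 2 h at RT.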
RGS4 inh – Inhibitors of Regulator of G Protein Signaling (RGS) 4: qHTS; Transcreener GDP fluorescence polarization, RGS4-accelerated GTP hydrolysis; Potency, µM (series often up to 114 µM), hits mostly inhibitors; 390,000 tested, 0.039% active; AID 504845, 2011; note: nearly all actives have a fitted effect of over 75% in size
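MLSMR compounds (23 nl, pin-transferred) preincubated 10 min at room temperature with a 500nM (2x) first reagent, then RGS4 at 900nM (2x) plus Transcreener GDP mix added; fluorescence polarization (620/688 nm) read before and after 90 min at 30 °C.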
APEX1 inh – qHTS Assay for Inhibitors of the Human Apurinic/apyrimidinic Endonuclease 1 (APE1); DNA repair nuclease/redox regulator APEX1 (Homo sapiens), P27695; recombinant APE1, TAMRA/BHQ-2 abasic DNA cleavage fluorescence; Potency, µM (highest dose often 65.8 µM), usual class: inhibitors; 350,000 tested, 0.35% active; AID 2517, 2012; note: nearly all actives have a fitted effect of over 55% in size
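Incision of a quenched TAMRA/BHQ-2 THF abasic-site duplex (50 nM) by 0.75 nM APE1, after 15 min compound preincubation, measured as fluorescence increase over three 60 s reads. Values normalized to buffer, DMSO and NSC13755 control wells.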
BLM inh – qHTS Assay for Inhibitors of Bloom's syndrome helicase (BLM) | recombinant BLM DNA unwinding, fluorescence dequenching | Potency, µM (series often up to 56.1 µM), usual class: inhibitors | RecQ-like DNA helicase BLM (Homo sapiens), P54132 | AID 2528, 2010 | 350,000 tested, 0.2% active; note: nearly all actives have a fitted effect of over 35% in size
RECQ1 conf – Confirmation qHTS Assay for Inhibitors of RecQ-Like Dna Helicase 1 (RECQ1) | shares compounds with RECQ1 inh-1 | RECQ1 helicase DNA unwinding, fluorescence | Potency, µM (doses to about 229 µM), hits mostly inhibitors | 610 tested, 28% active | AID 2708, 2010; note: nearly all actives have a fitted effect of over 45% in size
RECQ1 ADP FP – Counterscreen for RECQ1 Inhibitors: ADP Fluorescence Polarization Displacement Assay; Potency, µM (top dose mostly 228 µM), most hits filed as inhibitors; 530 tested, 27% active; AID 2711, 2010; shares compounds with RECQ1 inh-1; ADP fluorescence polarization displacement counterscreen; note: nearly all actives have a fitted effect of over 45% in size
RECQ1 inh-2 – Confirmation qHTS Assay for Inhibitors of RecQ-Like Dna Helicase 1 (RECQ1) - Round 2 Cherry Picks; shares compounds with RECQ1 inh-1; recombinant RECQ1 DNA unwinding, red fluorescence; Potency, µM (series often up to 119 µM), hits mostly inhibitors; 1,100 tested, 15% active; AID 504841, 2011; note: nearly all actives have a fitted effect of over 50% in size
A number is an active result; 0 = inactive; ? = inconclusive; - = no result shown; [ ] = remark or other dose. Rows were chosen to be rich in hits. Some 0.87% of all compounds tested hit in one or more screens of this group. Calls come from the whole dose curve; as a rule, active = well fitted curve in the direction sought with a large enough effect; inconclusive = small, poorly fitted or top-dose-only effect, or another doubt; inactive = no such curve, though single readings can be large; an effect the other way counts as inactive or inconclusive.

SMILES	GCN5L2 inh	TDP1 block	RECQ1 inh-1	RGS4 inh	APEX1 inh	BLM inh	RECQ1 inh-2	others
COc1ccc(-c2csc(NC(=O)c3ccc(S(=O)(=O)N4CCc5ccccc5C4)cc3)n2)cc1	0	0	0	0	0	0	-	RECQ1 conf=0;RECQ1 ADP FP=0
Cc1ccc(NC(=O)CN2C(=O)S/C(=C\c3cc(C)n(-c4ccc(C(=O)O)cc4)c3C)C2=O)cc1	0	0	?	0	0	0	?
CC(C)(C)[C@@H](O)C(Cc1ccc(Cl)cc1)n1cncn1 (stereo partly drawn)	0	0	0	-	0	0	-
CCn1c(SCC(=O)OC)nc2sc3c(c2c1=O)CC(C)(C)OC3	0	0	0	0	0	0	-
CCCC1=NN2C(=N)/C(=C\c3ccc(SCc4ccco4)o3)C(=O)N=C2S1	?	-	10µM	?	3.98µM	?	35.5µM
CCn1c(SCC(=O)OC)nc2sc3c(c2c1=O)CCC3	0	-	?	0	?	0	?
CC(=O)Oc1ccc2ccccc2c1C(NC(=O)Cc1ccccc1)c1ccc(Cl)cc1 (stereo not drawn)	?	0	?	0	0	0	0
O=C(O)CCCCCn1c(SCC(=O)c2ccc(O)c(O)c2)nc2ccsc2c1=O	0	-	0	0	?	0	-
O=C1N/C(=N/NC(=O)c2cccc3ccccc23)S/C1=C\c1ccccc1OCc1ccccc1	?	0	?	0	0	0	?
Cn1cnnc1Sc1ccc(/C=C(\CC(=O)O)c2nc3ccccc3s2)cc1[N+](=O)[O-]	0	0	0	0	0	0	-	RECQ1 conf=0;RECQ1 ADP FP=0
COc1cccc(SCc2noc(C(=O)NC(C)C)c2C(=O)O)c1	0	0	0	0	0	0	-
Nc1nc(Nc2cccc(Cl)c2)nc(NCCO)c1[N+](=O)[O-]	0	0	?	0	0	?	50µM
CCOC(=O)c1c(NC(=O)/C=C/C(=O)O)sc(C)c1-c1ccc(C(C)(C)C)cc1	?	0	?	?	0	0	50µM
CCc1ccc2[nH]c(=O)c(CN(Cc3ccccc3)Cc3nnnn3C(C)(C)C)cc2c1	-	0	-	0	-	-	-
O=C(NCc1ccccc1)n1cc(P(=S)(c2ccccc2)c2ccccc2)c2ccccc21	-	0	-	-	-	-	-
CC(=O)C1=C(C)OC2(O)c3ccccc3C(=O)C12O (stereo not drawn)	0	0	?	0	?	0	0
CCCCc1nc2ccccc2c(=O)n1NC(=O)c1c(O)c2c(n(CC(C)C)c1=O)CCCC2	0	0	0	0	0	0	-	RECQ1 conf=?;RECQ1 ADP FP=0
O=C(O)CCC(=O)N1CCc2cc(S(=O)(=O)NC3CCCC3)ccc21	0	0	0	0	0	0	-	RECQ1 conf=0;RECQ1 ADP FP=0
O=C(NCc1ccon1)c1ccc(OC2CCN(CCc3ccccc3)CC2)cc1	0	0	0	0	0	0	-
COC(=O)c1ccc(-c2csc(NC(=O)c3ccc(S(=O)(=O)N4CCc5ccccc5C4)cc3)n2)cc1	0	0	0	0	0	0	-	RECQ1 conf=0;RECQ1 ADP FP=0
CCOC(=O)c1sc(-c2ccc(Br)cc2)cc1N	0	0	32µM	0	0	0	0
O=C(O)CCCC(=O)N1CCc2cc(S(=O)(=O)N3CCc4ccccc43)ccc21	0	0	0	0	0	0	-	RECQ1 conf=0;RECQ1 ADP FP=0
O=C1NC(=S)S/C1=C\c1ccc(SCc2ccco2)o1	14.1µM	-	5.01µM	0	1.78µM	?	-	RECQ1 conf=39.8µM
CCn1c(CCCOc2ccc(Cl)cc2Cl)nnc1SCC(=O)Nc1cccc(F)c1	0	0	12.6µM	0	0	0	0	RECQ1 conf=0;RECQ1 ADP FP=0
CCC(C(=O)Nc1ccccc1OC)n1c(C(=O)OC)cc2ccsc21 (stereo not drawn)	0	0	1.41µM	0	0	0	0	RECQ1 conf=?;RECQ1 ADP FP=0
SMILES	GCN5L2 inh	TDP1 block	RECQ1 inh-1	RGS4 inh	APEX1 inh	BLM inh	RECQ1 inh-2	others
CCc1ccc(NC(=O)COC(=O)c2ccc(Cl)c(S(=O)(=O)N3CCCCCC3)c2)cc1	0	0	?	0	0	0	?
Cc1cc(C)nc(/N=c2/ssnc2Cl)c1	0	0	0	0	0	0	-
Cc1cc(=O)[nH]c(SCC(=O)/C=C2\N(C)c3ccccc3C2(C)C)n1	0	0	32µM	0	0	0	0
Cc1cc2cc(CNC(=O)c3ccc(S(=O)(=O)N4CCCC4)cc3)ccc2n1C	0	0	?	0	0	0	0
COc1ccc(NC(=O)CSc2nc3ccsc3c(=O)n2CCCCCC(=O)O)cc1	0	0	0	0	0	0	-	RECQ1 conf=?;RECQ1 ADP FP=0
Cc1cccc(NC(=O)C2C(c3ccccc3)C2(Cl)Cl)c1 (stereo not drawn)	0	0	?	0	0	0	0
COc1cccc(C2c3c(ncn(-c4ccc(NC(C)=O)cc4)c3=N)Oc3ccc4ccccc4c32)c1 (stereo not drawn)	-	0	-	-	-	-	-
COc1cc(/C=C2\CC/C(=C\c3cc(OC)c(O)c(OC)c3)C2=O)cc(OC)c1O	0	0	14µM	0	?	?	2.8µM
O=C(O)CCCCCn1c(SCC(=O)Nc2ccc(F)cc2)nc2ccsc2c1=O	0	0	0	0	0	0	-	RECQ1 conf=0;RECQ1 ADP FP=0
COc1ccc([C@]23Cc4cc(OC)c(OC)cc4C(O2)C2=C(CCCC2=O)O3)cc1	0[12.7 µM]	-	-	-	0[12.4 µM]	0[12.4 µM]	-
Nc1ccc(C(=O)O)c(O)c1	0	0	0	0	0	0	-
CCC1=NN2C(=N)/C(=C\c3ccc(SCc4ccco4)o3)C(=O)N=C2S1	0	0	22.4µM	?	?	?	0
COc1ccc(/C=N/NC(=O)c2nn(-c3ccccc3)c(=O)c3c(N)scc23)cc1	?	-	25.1µM	?	?	0	-	RECQ1 conf=0;RECQ1 ADP FP=?

Bioassay records (PubChem BioAssay)
